# Laboratory results from PubChem BioAssay (NCI).
# The panel holds about 83,000 compounds, 20% with a hit somewhere; the sample as a whole holds those more often.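 Testing used 96-well plates and a 48-hour single-concentration exposure. Example: -40 means 40% of the starting cells died.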 Unmarked numbers belong to inactive results. The source made the active and inactive calls. The calls were made as follows: active = growth percent below 10; inactive = the rest.
# System: A549/ATCC NSCLC
# Assay: NCI-60 one-dose screen, 48 h (100 = growth as untreated, 0 = no growth, -100 = all killed)
# Details: 10 µM unless noted
row,Structure (SMILES),growth
1,CC1(C)CC[C@]2(C(=O)O)CC[C@]3(C)C(=CCC4[C@@]5(C)C[C@@H](O)[C@@H]6OC(c7ccccc7O)OC[C@@]6(C)C5CC[C@]43C)C2C1 (stereo partly drawn),27.7%
2,CN(c1ccc(Br)cc1)S(=O)(=O)c1ccc(-c2cnc(C3CC3)o2)cc1,26.3%
3,CN1CCN(c2nc(-c3csc(-c4ccncc4)n3)cc3ccccc23)CC1,71.1%
4,O=C(O)c1ccc(-n2cc(CNc3ccc(F)cc3)c(-c3ccc(C(F)(F)F)cc3)n2)cc1,74%
5,CSc1nccc(-c2c(-c3ccc(F)c(OCc4ccc(F)cc4)c3)nc3sccn23)n1,78.7%
6,O=C(COc1ccc(C2SCC(=O)N2c2ccccc2)cc1)c1ccccc1 (stereo not drawn),93.8%
7,O=C(O)CNS(=O)(=O)c1ccc(Oc2ccc(S(=O)(=O)NCC(=O)O)cc2)cc1,101%
8,Cn1nc(Nc2ccccc2)c(C(=O)NN)c1N,98.3%
9,COc1cc(/C=N/n2cnc3oc(-c4ccccc4)cc3c2=N)cc(CN2CCN(C)CC2)c1O,94.3%
10,CC(C)SC1=NC(=C(C(=N1)NC2=ClC=CC=C2)C#N)C3=CC=CC=C3,35.2%
11,NS(=O)(=O)c1ccc(Nc2nc(N/N=C/c3ccc(F)cc3)nc(Nc3ccccc3)n2)cc1,7.78% (active)
12,C#C[C@]1(O)CC[C@H]2[C@@H]3CC=C4c5sc(Nc6cccc(C)n6)nc5CC[C@]4(C)[C@H]3CC[C@@]21C,30.7%
13,CNC(=O)c1cc(Oc2ccc3nc(NC(=O)c4cc(C)cc(C)c4)sc3c2)ccn1,89.7%
14,C=C(C)[C@@H]1CC[C@]2(COS(C)(=O)=O)CC[C@]3(C)[C@H](CC[C@@H]4[C@@]5(C)CCCNC(C)(C)[C@@H]5CC[C@]43C)[C@@H]12,54.2%
15,CC(C)=CCc1c2c(c(O)c3c1O[C@]14C(=C[C@@H]5C[C@H]1C(C)(C)O[C@@]4(C/C=C(/C)C(=O)O)C5=O)C3=O)CC(O)C(C)(C)O2 (stereo partly drawn),-9.15% (active)
16,O=C(Cn1cc(CN2C(=O)c3ccc([N+](=O)[O-])cc3C2=O)nn1)Nc1ccccc1Br,108%
17,COc1cc(-c2nc(SCc3ccc(C)cc3)[nH]c(=O)c2C#N)ccc1OCc1ccccc1,102%
18,CC(C)N=C(N/C(N)=N/c1nc2ccccc2s1)NC(C)C,69.3%
19,O=C(Nc1cc(Cl)cc(Cl)c1)Nc1ccc2oc(=O)ccc2c1,16.2%

row,Structure (SMILES),growth
1,CS(=O)(=O)c1nccc(-c2c(-c3ccc(F)c(OCc4ccccc4)c3)nc3sccn23)n1,103%
2,COc1ccc(C2C(C#N)=C(N)Oc3c2sc2ccc(C)cc32)cc1 (stereo not drawn),45.6%
3,C#C[C@]1(O)CC[C@H]2[C@@H]3CC=C4c5sc(-c6ccccn6)nc5CC[C@]4(C)[C@H]3CC[C@@]21C,85.7%
4,COc1ccc(OC)c([C@H]2c3[nH]c4ccccc4c3C[C@H]3C(=O)N(CCCCCCC(=O)NO)CC(=O)N23)c1,106%
5,Cc1cnc2nc(NN)[nH]n12,99.2%
6,COc1ccc(-c2nc3cc(Cl)c(Cl)cc3n2CC(=O)N=Nc2c(O)[nH]c3ccc(Br)cc23)cc1,-28.9% (active)
7,O=C(NCCCCCCNC(=O)c1c2c(nc3ccccc13)-c1cccnc1SC2)c1c2c(nc3ccccc13)-c1cccnc1SC2,70.6%
8,COc1ccc(-c2ccc3c4c(cccc24)C(=O)N(N2C(=O)c4cccc5cccc(c45)C2=O)C3=O)cc1,107%
9,COc1ccc(-c2nc3cc(Cl)c(Cl)cc3n2CC(=O)N=Nc2c(O)[nH]c3ccc(Cl)cc23)cc1,18.5%
10,CCOC(=O)c1c(NCC(=O)Nc2ccc(Br)cc2)sc2c1CCCC2,73.2%
11,CN1C(=O)/C(=C/C=C/c2ccco2)SC1=S,72%
12,COc1ccc(-c2nnc(SCc3ccc(O)c4ncccc34)o2)cc1,41.2%
13,C#CCOc1ccc(/C=N/Nc2nc(-c3cc4cc(Br)cc(Br)c4oc3=O)cs2)cc1,97%
14,CS(=O)c1nccc(-c2c(-c3ccc(F)c(OCCc4ccc(F)cc4)c3)nc3sccn23)n1 (stereo not drawn),101%
15,O=C1[C@@H]2Cc3c([nH]c4ccccc34)[C@H](c3c(Cl)cccc3Cl)N2C(=O)CN1C1CCN(Cc2c(F)cccc2F)CC1,92.3%
16,NNC(=O)c1sc2nc(-c3cnccn3)cc(-c3cccs3)c2c1N,102%
17,Cn1cc(-c2nnc(N)nc2-c2cn(C)c3ccc(F)cc23)c2cc(F)ccc21,77.2%
18,COc1ccccc1/C=C/C=N/NC1=NC2C(S1)N(C)C(=O)N2c1ccccc1 (stereo not drawn),22.5%
19,C[C@H]1[C@H](C)CC[C@]2(COC(=O)c3cccnc3)CC[C@]3(C)C(=CC[C@@H]4[C@@]5(C)CCCNC(C)(C)[C@@H]5CC[C@]43C)[C@H]12,78.6%
